About 83,000 compounds went through this panel and 20% of them were active in at least one assay; those are over-represented in the sample as a whole.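 Note: values are percent growth. 100 is the growth of untreated cells, values between 100 and 0 indicate rising inhibition; between -100 and 0 indicates cell death.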 A number with no mark means an inactive call. The source made the active and inactive calls.
These molecules were tested on CAKI-1 renal (assay: NCI-60 one-dose screen, 48 h (100 = growth as untreated, 0 = no growth, -100 = all killed)). Details: 10 µM unless noted.
Description: Growth inhibition of the CAKI-1 human tumor cell line is measured as a screen for anti-cancer activity. Cells are grown in 96 well plates and exposed to the test compound for 48 hours. Compounds are tested at a single concentration, which is 10^-5 M for most compounds. The reported endpoint is percent growth (GI% or GIPRCNT), where numbers from 0 - 100% represent growth inhibition, and numbers from -100% - 0 represent cell death. For example, a value of 40 represents 60% growth inhibition. A value of 0 means no net growth occurred over the course of the experiment. A value of -40 indicates 40% of cells at the beginning of the experiment died by the end of the experiment. A value of -100 means all cells are dead at the end of the experiment.
NCI-60 Human Tumor Cell Lines Screen was performed using the standard one-dose NCI protocol, which is described in more detail at https://dtp.cancer.gov/discovery_development/nci-60/default.htm.
Compounds with GIPRCNT values below 10 were considered active. Activity score was based on GIPRCNT using the following formula: […]
Score is 0 for GIPRCNT values of 100 or above, 50 for GIPRCNT values of 0, and 100 for GIPRCNT values of -100.
Molecule Clc1ccc(C2=Nn3c(nnc3-c3cc(Cl)cc(Cl)c3Cl)SC2)cc1 has a growth of 78.7%.
For Cc1nc2c(c(-c3ccccc3)n1)Cc1c(ccc3ccccc13)O2, the growth was 109%.
Molecule Nc1ncnc2c1N=C(c1ccc([N+](=O)[O-])cc1)CC(c1ccc3c(c1)OCO3)N2 (stereo not given) has a growth of 89.6%.
For C#Cc1c(I)n(C2OC(CO[Si](C)(C)C(C)(C)C)C3OC(C)(C)OC32)c(=O)[nH]c1=O (stereo not given), the growth was 74.2%.
For COC(=O)[C@H](C)NC(=O)c1ccc(NC(=O)c2[nH]c(C)c(Cl)c2Cl)c(OCCN)c1, the growth was 96%.
For COc1ccc(S(=O)(=O)Oc2ccc(-c3sc4cc(OS(=O)(=O)c5ccc(OC)cc5)ccc4c3C(=O)c3ccc(OCCN4CCCCC4)cc3)cc2)cc1, the growth was 94.1%.
Molecule COc1ccc(-c2nc(SCCC(C)C)nc(N/N=C(/C)c3ccc(N)cc3)c2C#N)cc1 has a growth of 81.8%.
COc1cc2c(c(OC)c1OC)CCC(c1cccc(NC(=O)c3cccc(Cl)c3)c1)O2 (stereo not given) showed a growth of 97.9%.
CCOc1ccc(N2C(=O)CCSC2=S)cc1 was tested, and the growth was 96.4%.
c1ccc2c(-c3cnn4cc(-c5ccc(N6CCNCC6)cc5)cnc34)ccnc2c1 was tested, and the growth was -99.6% (active).
Cn1ccnc1C(=O)/C=C/c1ccc(C(=O)Nc2ccccc2F)cc1 gave a growth of 25.8%.
Cn1cc(-c2nc(-c3c[nH]c4ccncc34)cs2)c2cc(F)ccc21 was tested, and the growth was -90.9% (active).
Molecule CCOC(=O)C1=C(c2ccccc2)N=C2SC=C(c3cccc([N+](=O)[O-])c3)N2C1c1ccc(O)cc1 (stereo not given) has a growth of 94.3%.
CO[C@H]1/C=C/O[C@@]2(C)Oc3c(C)c(O)c4c(O)c(c5c(nc6cc(C)ccn65)c4c3C2=O)NC(=O)/C(C)=C\C=C\[C@H](C)[C@H](O)[C@@H](C)C(O)[C@@H](C)[C@H](OC(C)=O)[C@@H]1C (stereo not given in full) showed a growth of 94.6%.
Work on CN1C(=O)N(C)C2C1NN=c1s/c(=C\c3ccc(F)cc3)c(=O)n12 (stereo not given) yielded a growth of 29.1%.
O=C(Cn1cc(CSc2nc3ccccc3o2)nn1)Nc1ccc([N+](=O)[O-])cc1 gave a growth of 82%.
With C/C=C(/C)C(=O)O[C@@H]1CC(C)(C)CC2C34OC(=O)[C@@]21CC[C@@]3(C)[C@]1(C)CCC2C(C)(C)C(=O)CC[C@]2(C)C1C[C@@H]4O (stereo not given in full) the growth was 59.6%.
Work on COc1ccc(-c2nc3cc(C(=O)NC4CCCCC4)ccc3n2C2CCCCC2)cc1 yielded a growth of 89.2%.
In the case of CCN1C(=O)N(CC)C2C1NN=c1s/c(=C\c3ccc([N+](=O)[O-])cc3)c(=O)n12 (stereo not given), the growth is reported as 37.1%.
Molecule COc1ccc2c(c1)C(c1c[nH]c3ccccc13)(c1c[nH]c3ccccc13)CCO2 has a growth of 44%.
In the case of C=C(c1ccc(OC)c(/C=C/C(=O)c2cc(OC)c(OC)c(OC)c2)c1)c1cc(OC)c(OC)c(OC)c1, the growth is reported as 24.6%.
With COc1cc(/C=C2\CN(S(=O)(=O)c3ccc(C)cc3)C/C(=C\c3cc(CN4CCCC4)c(O)c(OC)c3)C2=O)cc(CN2CCCC2)c1O the growth was 23.9%.
For COc1cc2c(cc1OC)CC[N+](CCC[N+](C)(C)C)=C2, the growth was 96.3%.
CCCCCCCCNc1ncnc2c1ncn2Cc1nnc2c3ccccc3c(Cl)nn12 gave a growth of 16.7%.
CN1CCN(Cc2ccc(NC(=O)c3cncc(C#Cc4c(N)ncc5cc(F)ccc45)c3)cc2C(F)(F)F)CC1 was tested, and the growth was 62%.
In the case of CCN(CC)CCCNc1cc(OC)cc2cccnc12, the growth is reported as 103%.
O=C(CNc1ncco1)Nc1ccc(S(=O)(=O)c2ccc(NC(=O)CNc3ncco3)cc2)cc1 was tested, and the growth was -51.6% (active).
In the case of CC(=O)O[C@H]1CC[C@@]2(C)C(=CC[C@@H]3[C@@H]2CC[C@]2(C)C(Cl)=C(c4nc5ccc(Cl)cn5c4NC(C)(C)C)C[C@@H]32)C1, the growth is reported as 65.1%.
Cc1ccc(OCCOCCOCCOCCOc2ccc(C)n(O)c2=S)c(=S)n1O was tested, and the growth was 8.11% (active).
Work on C#CCOc1cc(/C=N/Nc2nc(-c3ccc(OC)cc3)cs2)ccc1O yielded a growth of 77.6%.
COc1ccc(/C=C\c2cc(OC)c(OC)c(OC)c2)cc1OCC(=O)Nc1nc2ccccc2s1 gave a growth of 17.6%.
Work on Nc1nc(Nc2ccc([N+](=O)[O-])cc2O)nc(C(Cl)(Cl)Cl)n1 yielded a growth of 46.3%.
CCOC(=O)c1c(C)c2c(n1Cc1ccccc1)CSc1cc(C#N)c(=O)[nH]c1-2 gave a growth of 58.9% [100 µM].
N#C/C(=N\Nc1ccccc1)C(=O)Nc1cc(-c2ccccc2)nn1-c1ccccc1 showed a growth of 37.9%.
Molecule CCOC(=O)CCC(=O)P(=O)(O)O has a growth of 137%.
Work on NCCCCCNc1noc(Cc2c[nH]c3cc(Br)ccc23)n1 yielded a growth of 35.3%.
COc1cc(C2CC(c3cccc(Nc4ccncc4)c3)=Nc3c(N)ncnc3N2)cc(OC)c1OC (stereo not given) showed a growth of 85%.
With COc1ccc(-c2cc(-c3ccc(Cl)cc3)c(C#N)c(=O)n2CCCCC(=O)NO)cc1 the growth was -13.2% (active).
COc1ccc(-c2cc(-c3ccc(N(C)C)cc3)nc(NC(=O)c3cccnc3)n2)cc1 gave a growth of 92.6%.
For C/C(=N\NC(=O)c1ccc(C(C)(C)C)cc1)c1ccc(O)cc1O, the growth was 17.1%.

Reference: PubChem BioAssay (NCI)
